Assay results reported in publication PMC12864922, “TDP-43 directly inhibits mRNA accumulation in neurites through modulation of mRNA stability”.
In all, about 9,900 sequences were measured (“r (bound/input frequency ratio)”: median about 0.7, highest 2% from about 6.5 on). The list comes from a sample in which the highest values are over-represented; it also holds similar and randomly drawn sequences.

B1: ENSMUSG00000022095.188|Fam160b2 (ssRNA)
RNA: GGGAGUUCUACAGUCCGACGAUCGCUUCGAUAUCCGCAUGCUAGCAGUUGUUGGCUUCCCUCCUGGGCAAGGAGGAGCAGGCCAGAGCCCCUUUUGCUUCCUUUUCCUGCCCAUGCCACCUCUCGAAGCCGGGCACAGGUUGCCAGGAGGUGACAUGAAAGAGGAGGAAACUCCAUGACCUCUACAUCCCCCGCAGUCCUCCCAGCGGGGGAGGACUUCUCUGCUGCUCCGAAGAACAUCAUGCACUCCUGUGUGUGUGUGUGAGUGUGUGUGUGUGUGUGUGUGUGUGUGUGUGUGUAUGUGCUCUUGCGGUCGCACUAGUGUGGAAUUCUCGGGUGUCAAGG
B2: ENSMUSG00000022095.189|Fam160b2 (ssRNA)
RNA: GGGAGUUCUACAGUCCGACGAUCGCUUCGAUAUCCGCAUGCUAGUUGGCUUCCCUCCUGGGCAAGGAGGAGCAGGCCAGAGCCCCUUUUGCUUCCUUUUCCUGCCCAUGCCACCUCUCGAAGCCGGGCACAGGUUGCCAGGAGGUGACAUGAAAGAGGAGGAAACUCCAUGACCUCUACAUCCCCCGCAGUCCUCCCAGCGGGGGAGGACUUCUCUGCUGCUCCGAAGAACAUCAUGCACUCCUGUGUGUGUGUGUGAGUGUGUGUGUGUGUGUGUGUGUGUGUGUGUGUGUAUGUGUGUGUACUCUUGCGGUCGCACUAGUGUGGAAUUCUCGGGUGUCAAGG
B3: ENSMUSG00000022095.187|Fam160b2 (ssRNA)
RNA: GGGAGUUCUACAGUCCGACGAUCGCUUCGAUAUCCGCAUGCUAAGGCCUGCAGUUGUUGGCUUCCCUCCUGGGCAAGGAGGAGCAGGCCAGAGCCCCUUUUGCUUCCUUUUCCUGCCCAUGCCACCUCUCGAAGCCGGGCACAGGUUGCCAGGAGGUGACAUGAAAGAGGAGGAAACUCCAUGACCUCUACAUCCCCCGCAGUCCUCCCAGCGGGGGAGGACUUCUCUGCUGCUCCGAAGAACAUCAUGCACUCCUGUGUGUGUGUGUGAGUGUGUGUGUGUGUGUGUGUGUGUGUGUGUGUGCUCUUGCGGUCGCACUAGUGUGGAAUUCUCGGGUGUCAAGG
B4: ENSMUSG00000061578.732|Ksr2 (ssRNA)
RNA: GGGAGUUCUACAGUCCGACGAUCGCUUCGAUAUCCGCAUGCUAGGGGUCAUUGUUCAAUCCUGUAUCAAGACCUUGGAGUUGUCUAAGGCUGUGGGUUUUAAAUACCUGCUGCAGGCCUCCCAUCUCUGGCUCUUUGUUUCCACUCUGGCCCAAGUUUGAGUCUCCAUAUGGGCCCUUCCUGUCCUCAUGCCCUGCCUGUCUUCAUUCCACCCAUCCACCCUCCUAAGGAUUGGUCUUGUUCCGAGAGUGAUCCUGGUAACGCCAAGCCUCCCUCUGCCCCUGUGUUGGCUUCUGUGACGGACCUCUUGCGGUCGCACUAGUGUGGAAUUCUCGGGUGUCAAGG
B5: ENSMUSG00000061578.853|Ksr2 (ssRNA)
RNA: GGGAGUUCUACAGUCCGACGAUCGCUUCGAUAUCCGCAUGCUAAAGCAAAGAGCAAUACAGGAAAAGGUCAGGGGUGAGAUGUGUCAUUGCCACUUCCUCCAGCUAGGACCUUUGAGCAUCACAUUGUGAAGCCAUCCAGGGACUUGGGGGUUAGGUCAGAGGUAUCAAUACAUCUCCGGAAACAUCGUCACAGAUACCUAGAGGUACUUCAUUGAUCCCUUGAAAAGCAUGUCUUAAUUCUGUUAAGAUGUCAAUCAAGAUUACACAUCUCACUGCUUCACAGGCCAUCAGGGCCCCAUUCUCUCUUGCGGUCGCACUAGUGUGGAAUUCUCGGGUGUCAAGG
B6: ENSMUSG00000022095.181|Fam160b2 (ssRNA)
RNA: GGGAGUUCUACAGUCCGACGAUCGCUUCGAUAUCCGCAUGCUAAGAGCACUCGGGCGGCGCCAGGCAUUACCUCACAACAGGCCUGCAGUUGUUGGCUUCCCUCCUGGGCAAGGAGGAGCAGGCCAGAGCCCCUUUUGCUUCCUUUUCCUGCCCAUGCCACCUCUCGAAGCCGGGCACAGGUUGCCAGGAGGUGACAUGAAAGAGGAGGAAACUCCAUGACCUCUACAUCCCCCGCAGUCCUCCCAGCGGGGGAGGACUUCUCUGCUGCUCCGAAGAACAUCAUGCACUCCUGUGUGUGUGUGCUCUUGCGGUCGCACUAGUGUGGAAUUCUCGGGUGUCAAGG
B7: ENSMUSG00000022095.187|Fam160b2|213:226;228:260 (ssRNA)
RNA: GGGAGUUCUACAGUCCGACGAUCGCUUCGAUAUCCGCAUGCUAAGGCCUGCAGUUGUUGGCUUCCCUCCUGGGCAAGGAGGAGCAGGCCAGAGCCCCUUUUGCUUCCUUUUCCUGCCCAUGCCACCUCUCGAAGCCGGGCACAGGUUGCCAGGAGGUGACAUGAAAGAGGAGGAAACUCCAUGACCUCUACAUCCCCCGCAGUCCUCCCAGCGGGGGAGGACUUCUCUGCUGCUCCGAAGAACAUCAUGCACUCCACACACACACACACACACACACACACACACACACACACACACACACACCUCUUGCGGUCGCACUAGUGUGGAAUUCUCGGGUGUCAAGG
B8: ENSMUSG00000022095.185|Fam160b2|225:238;240:260 (ssRNA)
RNA: GGGAGUUCUACAGUCCGACGAUCGCUUCGAUAUCCGCAUGCUAUUACCUCACAACAGGCCUGCAGUUGUUGGCUUCCCUCCUGGGCAAGGAGGAGCAGGCCAGAGCCCCUUUUGCUUCCUUUUCCUGCCCAUGCCACCUCUCGAAGCCGGGCACAGGUUGCCAGGAGGUGACAUGAAAGAGGAGGAAACUCCAUGACCUCUACAUCCCCCGCAGUCCUCCCAGCGGGGGAGGACUUCUCUGCUGCUCCGAAGAACAUCAUGCACUCCACACACACACACACACACACACACACACACACACACCUCUUGCGGUCGCACUAGUGUGGAAUUCUCGGGUGUCAAGG
B9: ENSMUSG00000022095.196|Fam160b2 (ssRNA)
RNA: GGGAGUUCUACAGUCCGACGAUCGCUUCGAUAUCCGCAUGCUAUUUUGCUUCCUUUUCCUGCCCAUGCCACCUCUCGAAGCCGGGCACAGGUUGCCAGGAGGUGACAUGAAAGAGGAGGAAACUCCAUGACCUCUACAUCCCCCGCAGUCCUCCCAGCGGGGGAGGACUUCUCUGCUGCUCCGAAGAACAUCAUGCACUCCUGUGUGUGUGUGUGAGUGUGUGUGUGUGUGUGUGUGUGUGUGUGUGUGUAUGUGUGUGUAUAUGUGUGUGUGUGUGUGUAUGUGUGUGUGUGUGUGUGAGUGCUCUUGCGGUCGCACUAGUGUGGAAUUCUCGGGUGUCAAGG
B10: ENSMUSG00000022095.195|Fam160b2 (ssRNA)
RNA: GGGAGUUCUACAGUCCGACGAUCGCUUCGAUAUCCGCAUGCUAAGCCCCUUUUGCUUCCUUUUCCUGCCCAUGCCACCUCUCGAAGCCGGGCACAGGUUGCCAGGAGGUGACAUGAAAGAGGAGGAAACUCCAUGACCUCUACAUCCCCCGCAGUCCUCCCAGCGGGGGAGGACUUCUCUGCUGCUCCGAAGAACAUCAUGCACUCCUGUGUGUGUGUGUGAGUGUGUGUGUGUGUGUGUGUGUGUGUGUGUGUGUAUGUGUGUGUAUAUGUGUGUGUGUGUGUGUAUGUGUGUGUGUGUGUGCUCUUGCGGUCGCACUAGUGUGGAAUUCUCGGGUGUCAAGG
B11: ENSMUSG00000022095.197|Fam160b2 (ssRNA)
RNA: GGGAGUUCUACAGUCCGACGAUCGCUUCGAUAUCCGCAUGCUAUUCCUUUUCCUGCCCAUGCCACCUCUCGAAGCCGGGCACAGGUUGCCAGGAGGUGACAUGAAAGAGGAGGAAACUCCAUGACCUCUACAUCCCCCGCAGUCCUCCCAGCGGGGGAGGACUUCUCUGCUGCUCCGAAGAACAUCAUGCACUCCUGUGUGUGUGUGUGAGUGUGUGUGUGUGUGUGUGUGUGUGUGUGUGUGUAUGUGUGUGUAUAUGUGUGUGUGUGUGUGUAUGUGUGUGUGUGUGUGUGAGUGAGUGUGCUCUUGCGGUCGCACUAGUGUGGAAUUCUCGGGUGUCAAGG
B12: ENSMUSG00000022095.198|Fam160b2 (ssRNA)
RNA: GGGAGUUCUACAGUCCGACGAUCGCUUCGAUAUCCGCAUGCUAUUCCUGCCCAUGCCACCUCUCGAAGCCGGGCACAGGUUGCCAGGAGGUGACAUGAAAGAGGAGGAAACUCCAUGACCUCUACAUCCCCCGCAGUCCUCCCAGCGGGGGAGGACUUCUCUGCUGCUCCGAAGAACAUCAUGCACUCCUGUGUGUGUGUGUGAGUGUGUGUGUGUGUGUGUGUGUGUGUGUGUGUGUAUGUGUGUGUAUAUGUGUGUGUGUGUGUGUAUGUGUGUGUGUGUGUGUGAGUGAGUGUGUGUGUGCUCUUGCGGUCGCACUAGUGUGGAAUUCUCGGGUGUCAAGG
B13: ENSMUSG00000058297.304|Spock2|17:22 (ssRNA)
RNA: GGGAGUUCUACAGUCCGACGAUCGCUUCGAUAUCCGCAUGCUAAGUGAGGGCAGCCCCCACACACGUGGAAGAGGCUGGGCAGCUAGCUACUGGGGACCUUGUGCUGAGGCUUCCAGGACAAAGCCCCAGUCUGGCUCUCCCCCAGCCUCUCAGGGGCACUGGCUGGUCACAUCCACUGAGUAUUGAUCGGUUGGACUUUAGGGAAGAGCCUCCUCCUUCCCAUUCCUUUCUGCCACCCUGGAAUGGCCACCUUAAUCGUCAUCUCCUCGGGGGGAAUACGGAAAUGUCACCAAGCUCCAUAACUCUUGCGGUCGCACUAGUGUGGAAUUCUCGGGUGUCAAGG

What follows are binders tested against TDP-43 (Homo sapiens, UniProt Q13148 1-414) (assay: RNA Bind-n-Seq with designed 260-mer pool; 25 mM Tris-HCl, 150 mM KCl, 3 mM MgCl2, BSA (printed 500 mg/mL), 20 units/mL SUPERase IN; pH not stated; 500 nM RNA pool, 1 h, 4 C; TDP-43 5, 50, 500 nM; high values mean tight binding). Details: protein: recombinant; tags: SBP (GST cleaved off with PreScission; pGEX-GST-SBP).
Sequence of TDP-43 (Q13148 whole entry): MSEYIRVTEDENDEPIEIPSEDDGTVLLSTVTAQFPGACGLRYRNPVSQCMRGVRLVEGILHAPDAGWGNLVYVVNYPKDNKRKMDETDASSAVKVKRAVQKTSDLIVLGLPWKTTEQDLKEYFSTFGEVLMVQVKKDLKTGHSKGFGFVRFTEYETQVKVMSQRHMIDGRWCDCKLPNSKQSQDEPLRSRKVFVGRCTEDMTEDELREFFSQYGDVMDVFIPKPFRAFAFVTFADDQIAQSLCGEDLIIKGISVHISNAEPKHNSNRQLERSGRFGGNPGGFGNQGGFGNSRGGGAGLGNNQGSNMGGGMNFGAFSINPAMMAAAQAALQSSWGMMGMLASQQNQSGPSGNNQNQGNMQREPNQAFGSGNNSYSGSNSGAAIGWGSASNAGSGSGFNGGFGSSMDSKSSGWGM
How it was run: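 Binding (R) is the ratio of each oligo's mapped-read-normalized abundance in the bound fraction to its abundance in the input. To obtain it, SBP-tagged recombinant TDP-43 (5, 50 or 500 nM) on streptavidin beads was incubated with 500 nM of an in vitro-transcribed 260-nt 3′ UTR oligo pool for 1 h at 4 °C in 25 mM Tris-HCl, 150 mM KCl, 3 mM MgCl2, BSA and SUPERase IN. The RNA retained after washing was released with biotin, then reverse transcribed, amplified by PCR and sequenced.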

Row | Binder | binding signal
1 | B1 | 7.09 R (bound/input frequency ratio)
2 | B2 | 5.45 R (bound/input frequency ratio)
3 | B3 | 6.28 R (bound/input frequency ratio)
4 | B4 | 1.54 R (bound/input frequency ratio)
5 | B5 | 0.223 R (bound/input frequency ratio)
6 | B6 | 0.283 R (bound/input frequency ratio)
7 | B7 | 1.89 R (bound/input frequency ratio)
8 | B8 | 2.7 R (bound/input frequency ratio)
9 | B9 | 6.8 R (bound/input frequency ratio)
10 | B10 | 9.34 R (bound/input frequency ratio)
11 | B11 | 6.5 R (bound/input frequency ratio)
12 | B12 | 10 R (bound/input frequency ratio)
13 | B13 | 0.535 R (bound/input frequency ratio)
